Data taken from PubChem BioAssay AID1745849 (National Center for Advancing Translational Sciences (NCATS), 2022).
In all, about 2,100 compounds went through this assay and about 320 (15%) were called active. Inconclusive results (about 52%) are left out. Calls follow the shape of the dose curve; as a rule, active = well fitted cell-killing curve with a large enough effect; inconclusive = small, poorly fitted or top-dose-only effect, or effect the other way; inactive = flat fitted curve, though single readings scatter. The list shows a part of the results. A call without a number means that no potency is given here.

assay: Viability Counterscreen for CMV-Luciferase Assay of Inhibitors of ATXN expression; settings: HEK-293 CMV-luciferase cells viability, protease fluorescence, 24 h; also: nearly all actives have a fitted effect of over 55% in size
Outline: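 Luminescence read-out: SteadyGlo added, 5 min RT, measured in CMV-luciferase HEK-293 cells after 24 hr compound treatment (several concentrations). Viability counterscreen: 25 uM Gly-Phe-7-amino-4-trifluoromethylcoumarin, 30 min at 37 degree C, fluorescence ex 405/em 540 nm.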
Potency is read from the fitted curve at half-maximal effect.

Compound | Potency
O=C(CN1C(=O)c2ccccc2S1(=O)=O)c1ccc(Cl)cc1Cl | inactive
CCC1=C(CC2NCCc3ccccc32)CC2c3cc(OC)c(OC)cc3CCN2C1 (stereo not drawn) | 10 µM (active)
O=C(N/N=C/c1cc([N+](=O)[O-])ccc1O)c1ccc(COc2ccc3c(c2)CCC3)o1 | 11.2 µM (active)
CCC(C)n1cnc2c(c1=O)c1nc3ccccc3nc1n2-c1ccc2c(c1)OCCO2 (stereo not drawn) | inactive
O=C(NC(c1ccccc1)c1ccc2ccccc2n1)C1CCN(CCOc2ccc(Cl)cc2Cl)CC1 (stereo not drawn) | 17.8 µM (active)
Cc1ccc(/C=C2\SC(=S)N(CCCC(=O)Nc3cc(C)on3)C2=O)cc1 | inactive
Cc1cc(C)n(CCC(=O)N/N=C/c2ccc(O)cc2O)n1 | inactive
CC[n+]1c(/C=C/c2c[nH]c3ccccc23)ccc2cc(C)ccc21 | 12.6 µM (active)
COc1cccc(/C=N/NC(=O)CC(C)O)c1OC/C=C/c1ccccc1 (stereo not drawn) | inactive
Cc1cc(C)c(CSc2ncc(-c3ccc([N+](=O)[O-])cc3)[nH]2)c(C)c1 | inactive
O=C(CSc1nnnn1-c1ccccc1)Nc1nsc(-c2ccccc2)n1 | inactive
CCN(CC)C(=O)c1cccc(-c2csc(C(C)(O)c3cccc(F)c3)n2)c1 (stereo not drawn) | inactive
CC(C)=C1SC(N2CCN(c3ccc(C)c(Cl)c3)CC2)=NC1=O | inactive
O=C(CN1CCCc2ccccc21)N/N=C/c1ccccc1O | inactive
Cc1ccc2c(Cl)cc(Cl)c(O)c2n1 | inactive
CCN1C(=O)/C(=C/c2nc3ccccc3c(=O)n2-c2ccccc2)c2ccccc21 | 12.6 µM (active)
CCN(CC(=O)Nc1cccc(OC)c1)CC(=O)Nc1ccc(Br)c(C)c1 | 17.8 µM (active)
NS(=O)(=O)c1ccc(Sc2nc3ccccc3s2)c([N+](=O)[O-])c1 | inactive
CCCCn1c(/C=N/Nc2nc3ccccc3[nH]2)nc2ccccc21 | inactive
Cc1c(C(=O)NCc2ccc(Cl)c(Cl)c2)sc(=O)n1Cc1ccc(S(C)(=O)=O)cc1 | inactive
Cc1ccc(C(C)C)c(OCc2ccc(C(=O)N/N=C/c3cccc(O)c3O)cc2)c1 | 3.98 µM (active)
O=C(CCCN1CCc2[nH]c3ccc(F)cc3c2C1)c1ccc(F)cc1 | inactive
Cc1[nH]n(-c2ccccc2)c(=O)c1C=Nc1cccc2cccnc12 | inactive
Cc1cc(C)c(C(=O)/C=C/c2ccc(C(C)C)cc2)c(=O)[nH]1 | 17.8 µM (active)
CN(C)CCNc1cccc2sc3ccc(O)cc3c(=O)c12 | 12.6 µM (active)
O=c1nc(N/N=C/c2ccccn2)cn[nH]1 | 7.94 µM (active)
Cc1ccc(S(=O)(=O)c2nc(S(C)(=O)=O)sc2N2CCCCC2C)cc1 (stereo not drawn) | inactive
Cc1ccc(-c2cc(-c3ccccc3)nc(NN)n2)cc1 | inactive
